Experimental data published in PubChem BioAssay (Tox21).
Inconclusive results are not listed. Activity calls are given as the source filed them. Calls come from the whole dose curve; as a rule, active = well fitted curve in the direction sought with a large enough effect in the repeat runs; inconclusive = weak or mixed curves; inactive = no such curve, though single readings can be large; an effect the other way counts as inactive or inconclusive.

Assays:
[1] = A CellTox Green Cytotoxicity Assay to monitor cytotoxicity in HEK293 cells - 40 hour (AID 1224871); note: nearly all actives have a fitted effect of over 45% in size
Summary of the method: (§1)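 Fluorescence from a DNA-binding dye excluded by viable cells was measured repeatedly in the same HEK293 wells (600 cells/well) during continuous compound exposure at 37 C. Each assay gives one read point: 0, 8, 16, 24, 32 or 40 h.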

[2] = qHTS RealTime-Glo MT Cell Viability Assay in HEK293 cells - 16 hour (AID 1224872); note: top concentration of the series differs between compounds; nearly all actives have a fitted effect of over 50% in size
Summary of the method: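 Tox21 10K qHTS, HEK293, 600 cells/well, RealTime-Glo reagent co-dispensed with cells; 5 h preincubation, compound by pintool, 37 C, luminescence at 0–40 h.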

[3] = qHTS RealTime-Glo MT Cell Viability Assay in HepG2 cells - 8 hour (AID 1224873); note: nearly all actives have a fitted effect of over 55% in size
Summary of the method: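 HepG2 cells (600/well) mixed with RealTime-Glo MT reagent, settled 5 h at 37 C/5% CO2 before compound addition. Nonlytic NanoLuc luminescence from viable-cell prosubstrate reduction read repeatedly during 40 h treatment at 37 C.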

[4] = qHTS RealTime-Glo MT Cell Viability Assay in HEK293 cells - 40 hour (AID 1224874); details: RealTime-Glo luminescence; max response: hits give low values; note: nearly all actives have a fitted effect of over 50% in size
Summary of the method: (§2)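 Luminescence, which tracks viable cell number through reduction of the prosubstrate to a NanoLuc substrate, was read over continuous 37 C culture. Cells (600/well) were premixed with reagent and rested 5 h before 23 nL of compound in DMSO was pinned.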

[5] = A CellTox Green Cytotoxicity Assay to monitor cytotoxicity in HEK293 cells - 24 hour (AID 1224875); note: series mostly up to about 77 µM; nearly all actives have a fitted effect of over 45% in size
Summary of the method: as §1

[6] = qHTS RealTime-Glo MT Cell Viability Assay in HepG2 cells - 32 hour (AID 1224877); note: nearly all actives have a fitted effect of over 55% in size
Summary of the method: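 Cells + NanoLuc/prosubstrate dispensed (600 cells/well) → 5 h at 37 C/5% CO2 → compounds in DMSO transferred → 40 h incubation at 37 C, luminescence read at 0, 8, 16, 24, 32, 40 h.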

[7] = qHTS RealTime-Glo MT Cell Viability Assay in HEK293 cells - 0 hour (AID 1224880); note: top concentration of the series differs between compounds; nearly all actives have a fitted effect of over 45% in size
Summary of the method: as §2

[8] = A CellTox Green Cytotoxicity Assay to monitor cytotoxicity in HepG2 cells - 16 hour (AID 1224876); note: nearly all actives have a fitted effect of over 45% in size
Summary of the method: (§3)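 Real-time cytotoxicity: fluorescence of a cell-impermeant cyanine dye binding DNA of dead HepG2 cells, measured repeatedly (0–40 h) during compound exposure at 37 C. Cells seeded 600/well with reagent, dosed after 5 h.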

[9] = A CellTox Green Cytotoxicity Assay to monitor cytotoxicity in HepG2 cells - 24 hour (AID 1224878); note: nearly all actives have a fitted effect of over 45% in size
Summary of the method: as §3

[10] = A CellTox Green Cytotoxicity Assay to monitor cytotoxicity in HepG2 cells - 40 hour (AID 1224879); note: nearly all actives have a fitted effect of over 40% in size
Summary of the method: as §3
% is set by controls: 0 for no effect and ±100 for the full control effect.

Cc1ccc(C(=O)c2ccc(CC(=O)O)n2C)cc1
inactive: Potency [1] | Potency [2] | outcome [3] | max response [4] 1.68% | outcome [5] | Potency [6] | Potency [7]

CN1C(C)(C)CC(O)CC1(C)C
inactive: Potency [1] | Potency [2] | outcome [3] | max response [4] 2.49% | outcome [5] | outcome [8] | Potency [6] | outcome [9] | Potency [7]

Cc1ccc(C(=O)Nc2ccc(S(=O)(=O)O)c3cc(S(=O)(=O)O)cc(S(=O)(=O)O)c23)cc1NC(=O)c1cccc(NC(=O)Nc2cccc(C(=O)Nc3cc(C(=O)Nc4ccc(S(=O)(=O)O)c5cc(S(=O)(=O)O)cc(S(=O)(=O)O)c45)ccc3C)c2)c1
inactive: Potency [1] | Potency [2] | outcome [3] | max response [4] 4.78% | outcome [8] | Potency [6] | outcome [9] | Potency [10]

CC1CCC(CO)CC1 (stereo not drawn)
inactive: Potency [1] | Potency [2] | outcome [3] | max response [4] 9.47% | outcome [8] | Potency [6] | outcome [9] | Potency [10] | Potency [7]

FB(F)F
inactive: Potency [1] | Potency [2] | outcome [3] | max response [4] -1.41% | outcome [8] | Potency [6] | outcome [9]

Cc1c(N)c(=O)n(-c2ccccc2)n1C
inactive: Potency [1] | Potency [2] | outcome [3] | max response [4] -5.41% | outcome [5] | Potency [6] | Potency [7]

OCCCCCO
inactive: Potency [1] | Potency [2] | outcome [3] | max response [4] 4.41% | outcome [5] | outcome [8] | Potency [6] | outcome [9] | Potency [7]

NC(N)=NCCN1CCCCCCC1
inactive: cytotoxicity increase [1] 1.15% [at 0.29 µM] | activity change, negative = cytotoxicity [2] -1.96% [at 0.29 µM] | viability change, negative = cytotoxic [3] 0.369% [at 0.29 µM] | max response [4] -2.62% | activity change [5] 3.96% [at 0.29 µM] | cytotoxicity increase [8] -11.2% [at 0.29 µM] | activity change, negative = cytotoxic [6] 0.55% [at 0.29 µM] | cytotoxicity [9] -13.4% [at 0.29 µM] | activity change, negative = cytotoxicity [7] -7.81% [at 0.29 µM]

Cc1ccccc1N=C(N)N=C(N)N
inactive: Potency [1] | Potency [2] | outcome [3] | max response [4] -9.52% | outcome [5] | outcome [8] | Potency [6] | outcome [9] | Potency [7]

CC(C)[C@H]1CC[C@@H](C)CC1=O
inactive: Potency [1] | Potency [2] | outcome [3] | max response [4] -1.73% | outcome [5] | outcome [8] | Potency [6] | outcome [9] | Potency [7]

CCCCCCCCCCCCCCC(=O)O
inactive: Potency [1] | Potency [2] | outcome [3] | max response [4] 23.9% | outcome [5] | outcome [8] | Potency [6] | outcome [9] | Potency [7]

CCCn1cc[n+](C)c1C
inactive: Potency [1] | Potency [2] | outcome [3] | max response [4] 0.77% | outcome [5] | outcome [8] | outcome [9] | Potency [7]

CC(C)(CCC(=O)O)C(=O)O
inactive: Potency [1] | Potency [2] | outcome [3] | max response [4] 0.835% | outcome [5] | outcome [8] | Potency [6] | outcome [9] | Potency [7]

Cc1ncc([C@@H](CCCCCCc2ccc3c(n2)NCCC3)CC(=O)O)cn1
inactive: Potency [1] | Potency [2] | outcome [3] | max response [4] 4.72% | outcome [5] | outcome [8] | Potency [6] | outcome [9] | Potency [7]

CN(C)[C@@H]1C(=O)C(C(=O)NCN2CCCC2)=C(O)[C@@]2(O)C(=O)C3=C(O)c4c(O)cccc4[C@@](C)(O)C3C[C@@H]12 (stereo partly drawn)
inactive: Potency [1] | Potency [2] | outcome [3] | max response [4] 7.86% | outcome [5] | outcome [8] | Potency [6] | outcome [9] | Potency [10] | Potency [7]

Cc1cccc(C)c1NC(=O)CC12CCCN1CCC2
inactive: Potency [1] | Potency [2] | outcome [3] | max response [4] 5.91% | outcome [5] | Potency [6] | Potency [7]

Cc1ccc(-c2ncc(Cl)cc2-c2ccc(S(C)(=O)=O)cc2)cn1
inactive: Potency [1] | Potency [2] | outcome [3] | max response [4] -19.4% | outcome [8] | Potency [6] | outcome [9]

N[C@H](C(=O)O)[C@@H](O)c1ccc(O)c(O)c1
inactive: Potency [1] | Potency [2] | outcome [3] | max response [4] 0.604% | outcome [5] | outcome [8] | Potency [6] | outcome [9] | Potency [7]

Cc1ncc(COP(=O)(O)O)c(C=O)c1O
inactive: Potency [1] | Potency [2] | outcome [3] | max response [4] -0.601% | outcome [5] | outcome [8] | Potency [6] | outcome [9] | Potency [10] | Potency [7]

O=C(CO)[C@@H](O)[C@H](O)[C@H](O)CO
inactive: Potency [1] | Potency [2] | outcome [3] | max response [4] 1.94% | outcome [5] | outcome [8] | Potency [6] | outcome [9] | Potency [7]

N[C@@H](CCC(=O)O)C(=O)O
inactive: Potency [1] | Potency [2] | outcome [3] | max response [4] -0.971% | outcome [5] | outcome [8] | Potency [6] | outcome [9] | Potency [7]

O=C(CO)[C@@H](O)[C@H](O)[C@@H](O)CO
inactive: Potency [1] | Potency [2] | outcome [3] | max response [4] 5.66% | outcome [5] | Potency [6] | Potency [7]

CCCCCCCCCC[N+](C)(C)[O-]
inactive: Potency [1] | Potency [2] | outcome [3] | max response [4] -6.97% | outcome [5] | Potency [6] | Potency [7]
